# Results published in PubChem BioAssay (NCATS).
# Several values for one entry are separate records, joined by “and”; a condition that tells them apart may be missing. Identical values can stand only once. Inconclusive results are not listed. Activity calls are given as the source filed them. Unless noted, calls follow the shape of the dose curve; as a rule, active = well fitted curve in the direction sought with a large enough effect; inconclusive = small, poorly fitted or top-dose-only effect, or another doubt; inactive = no such curve, though single readings can be large; an effect the other way counts as inactive or inconclusive.
# Key:
# [1] = qHTS assay for small molecule activators of the nuclear factor-kappa B (NF-kB) signaling pathway (AID 651749; active = well fitted activation curve with a large enough effect in the signal ratio; the % refers to the signal ratio; also: % of control where 0% means no effect); details: NF-kB-bla ME-180 cells, beta-lactamase FRET ratio, 16 h; stronger effect = higher value
# Summary of the method: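 FRET-based beta-lactamase detection in ME-180 cells reports NF-kB response-element-driven transcription following overnight (16 hr) compound treatment.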
# [2] = qHTS assay for small molecule agonists of the antioxidant response element (ARE) signaling pathway (AID 651741; active = well fitted activation curve with a large enough effect in the signal ratio; the % refers to the signal ratio; also: potency is read from the fitted curve at half-maximal effect; as to activation: % of control where 0% means no effect); details: HepG2 ARE-bla reporter, beta-lactamase FRET ratio, 16 h; series mostly up to 96 µM
# Summary of the method: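 Agonist activity is measured as ARE-driven beta-lactamase expression in a stable HepG2 reporter line, using 16 h compound treatment at 37 C and a FRET substrate fluorescence readout after 2 h.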
# [3] = qHTS assay for small molecule activators of the p53 signaling pathway (AID 651743; active = well fitted activation curve with a large enough effect in the signal ratio, not every such curve was filed as active; the % refers to the signal ratio; also: potency is read from the fitted curve at half-maximal effect; as to activation: % of control where 0% means no effect); details: HCT-116 p53RE-bla, beta-lactamase FRET ratio, 16 h; activation: stronger effect = higher value
# Summary of the method: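 A beta-lactamase reporter under p53 response element control, stably carried by HCT-116 cells, reported pathway activation. Test compounds were applied for 16 hours at 37 C, and fluorescence was measured 2 hours after adding the B/G FRET substrate.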
# [4] = qHTS assay for environmental chemicals that activate the Aryl hydrocarbon Receptor (AhR) signaling pathway (AID 651777); details: 1A2-DRE human hepatoma cells, luciferase, 24 h; activation: stronger effect = higher value; also: % of control where 0% means no effect; nearly all actives have a fitted effect of over 15% in size
# Summary of the method: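 Human hepatoma 1A2-DRE cells stably carrying a DRE/CYP1A2 promoter–luciferase reporter, 1,200 cells/well, exposed to compound 24 hr at 37 C. Luciferase read by One-Glo luminescence after 30 min at room temperature; increased signal marks AhR activation.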
# [5] = biological target: Glutaminase kidney isoform, mitochondrial (Homo sapiens) (UniProt O94925); experiment: qHTS for Inhibitors of Glutaminase (GLS): LOPAC Validation (AID 624146); details: glutaminase enzyme activity inhibition; series mostly up to 46.1 µM;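 also: glutamate product detected by oxidase and peroxidase coupled Amplex red fluorescence gain; % is scaled to controls: 0 for no effect and ±100 for the full control effect; nearly all actives have a fitted effect of over 60% in size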
# Glutaminase kidney isoform, mitochondrial (Homo sapiens), sequence (O94925 whole entry, looked up, canonical isoform): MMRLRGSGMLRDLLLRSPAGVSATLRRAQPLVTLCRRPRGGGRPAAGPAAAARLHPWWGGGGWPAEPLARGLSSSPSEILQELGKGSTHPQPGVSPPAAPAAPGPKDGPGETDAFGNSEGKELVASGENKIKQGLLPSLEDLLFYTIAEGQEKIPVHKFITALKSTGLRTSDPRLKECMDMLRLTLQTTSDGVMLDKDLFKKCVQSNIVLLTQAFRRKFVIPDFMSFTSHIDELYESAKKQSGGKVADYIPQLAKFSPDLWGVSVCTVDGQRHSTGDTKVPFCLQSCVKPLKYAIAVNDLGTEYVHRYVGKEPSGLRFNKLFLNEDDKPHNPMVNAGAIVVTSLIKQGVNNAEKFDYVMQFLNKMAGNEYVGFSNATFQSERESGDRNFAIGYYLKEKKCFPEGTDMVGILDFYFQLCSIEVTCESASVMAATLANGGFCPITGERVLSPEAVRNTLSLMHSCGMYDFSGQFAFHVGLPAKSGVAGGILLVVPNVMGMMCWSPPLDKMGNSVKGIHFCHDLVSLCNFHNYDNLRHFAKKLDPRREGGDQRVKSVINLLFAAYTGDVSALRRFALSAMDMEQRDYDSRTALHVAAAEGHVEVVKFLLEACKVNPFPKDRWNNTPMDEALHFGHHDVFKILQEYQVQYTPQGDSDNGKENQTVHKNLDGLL
# Summary of the method: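 Two-point fluorescence kinetic (t0, 30 min RT) for hKGA; glutamate detected via glutamate oxidase–HRP–Amplex Red. Substrate: 1 mM L-glutamine solution; buffer 45 mM KH2PO4, pH 8.2.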
# [6] = qHTS of Trypanosoma Brucei Inhibitors: LOPAC Validation (AID 624147); details: purified enzyme assay, luminescence, 45 min; series mostly up to 57.5 µM; also: 0% is about no effect
# Summary of the method: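 Luminescent Kinase-Glo Plus end-point after 45 min room-temperature reaction of T. brucei pyruvate kinase started with 130 uM ADP (final). Buffer TEA 50 mM pH 7.2 with KCl, MgCl2, BSA, Tween-20; titration-based qHTS with fitted concentration-effect curves.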
# [7] = biological target: Glucagon-like peptide 1 receptor (Homo sapiens) (UniProt P43220); experiment: qHTS of GLP-1 Receptor Agonists: LOPAC Validation (AID 624148); details: GLP-1R agonist cell assay; series mostly up to 46.1 µM;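 also: luminescence from a luciferase reporter switched on by cAMP; 0% is about no effect; higher luminescence signal means agonism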
# Glucagon-like peptide 1 receptor (Homo sapiens), sequence (P43220 whole entry, looked up): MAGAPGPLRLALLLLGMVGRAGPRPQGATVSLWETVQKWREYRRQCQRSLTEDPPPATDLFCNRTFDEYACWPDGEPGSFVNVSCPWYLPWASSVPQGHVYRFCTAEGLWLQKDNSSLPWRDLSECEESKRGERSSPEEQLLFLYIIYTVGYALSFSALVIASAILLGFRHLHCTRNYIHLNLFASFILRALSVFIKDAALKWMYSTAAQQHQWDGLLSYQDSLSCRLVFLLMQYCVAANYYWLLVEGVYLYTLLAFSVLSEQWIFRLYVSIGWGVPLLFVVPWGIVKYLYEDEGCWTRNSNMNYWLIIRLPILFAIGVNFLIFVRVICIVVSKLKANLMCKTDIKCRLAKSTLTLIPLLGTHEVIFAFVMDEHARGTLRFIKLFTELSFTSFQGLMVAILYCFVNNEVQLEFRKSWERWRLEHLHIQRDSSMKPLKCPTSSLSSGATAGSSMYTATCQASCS
# Summary of the method: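 Agonism scored as increased luciferase luminescence driven by cAMP in HEK293 clones carrying GLP-1R. Cells settled 12 hours, received compound for 4-6 hr at 37 deg C, 5% CO2, and were read after 12 min detection reagent at RT.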
# [8] = qHTS of Nrf2 Activators: LOPAC Validation (AID 624149); details: Nrf2/ARE reporter cell assay; series mostly up to 46.1 µM; also: 0% is about no effect
# Summary of the method: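 Following overnight seeding in 5% FBS OPTI-MEM, AREc32_Fluc cells receive compounds for a 24 hr incubation at 37 deg C with 5% CO2. Steady-Glo is added, and after 30 min at RT luminescence is recorded.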
# [9] = HTS Assay for Allosteric Antagonists of the Human D2 Dopamine Receptor: Hit Validation in HTRF (AID 624455); details: Cells stably expressing D1 dopamine receptor, inhibition mode; series mostly up to 46.1 µM;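 also: stable D1 dopamine receptor cell line scored for blocking the D1 response; % is scaled to controls: 0 for no effect and ±100 for the full control effect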
# Summary of the method: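 Validation of hits used D1 receptor stably expressed in cells with HTRF detection of response inhibition; origin screen measured calcium flux following EC80 dopamine in a force-coupled, inducible Hek293 Trex D2 cell line.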
# [10] = Cytotoxicity counterscreen for NFkB agonists and antagonists (AID 624476); details: NFkB reporter cell line viability counterscreen; series mostly up to 46.1 µM; also: % is scaled to controls: 0 for no effect and ±100 for the full control effect
# [11] = qHTS Assay for Identification of Small Molecule Agonists for NFkB Signaling Pathway. (AID 624478); details: NFkB pathway reporter cell assay, agonist mode, cells co-stimulated with 10 pM TNF alpha; series mostly up to 46.1 µM;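 also: compounds tested together with TNF alpha at its EC50 of 10 pM; 0% is about no effect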
# Summary of the method: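 Assay medium contained 0.5% FBS and 10 mM HEPES pH 7.3. Compounds were added together with TNF alpha (10 pM final), incubated 5 h at 37 C, and the beta-lactamase signal was measured fluorometrically.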
# [12] = qHTS Assay for Identification of Small Molecule Antagonists for NFkB Signaling Pathway. (AID 624479; calls by dose curve; also: % is scaled to controls: 0 for no effect and ±100 for the full control effect); details: NFkB pathway reporter cell assay, antagonist mode; series mostly up to 38.3 µM
# [13] = Cell Proliferation Assay against the TMD8 Cell Line (AID 651645); details: TMD8 DLBCL cell line proliferation/viability; at 46.1 µM (top of the series);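 also: cells exposed to compound for 48 h before reading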
# Summary of the method: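 Cell viability of the ABC DLBCL line TMD8 is measured by CellTiter-Glo luminescence following a 48-hour incubation with compound. Percent activity uses DMSO as 100% and 9.2 uM bortezomib (final) as 0%.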
# [14] = Cell Proliferation Assay against the HBL1 Cell Line (AID 651646); details: HBL1 DLBCL cells; at 46.1 µM (top of the series);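 also: cells exposed to compound for 48 h before reading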
# Summary of the method: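 CellTiter-Glo luminescence after 48 h compound exposure at 37C gives percent activity, with DMSO as 100% and 9.2 uM bortezomib final as 0%. Cells: 500 log-phase HBL1 per well, RPMI plus 5% FBS.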
# [15] = Cell Proliferation Assay against the TMD8 Cell Line (Caspase readout at 16 hrs) (AID 651712); details: TMD8 lymphoma cells, caspase activation luminescence; series mostly up to 46.1 µM;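 also: 0% = DMSO and 100% = 9.2 µM bortezomib caspase activation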
# Summary of the method: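 Caspase-Glo luminescence measured apoptosis after a 16 h, 37 C compound exposure of TMD8 cells (500 cells/well, 5% FBS RPMI). DMSO set 0% and bortezomib at 9.2 uM final set 100% activity.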
# [16] = Cell Proliferation Assay against the TMD8 Cell Line (Caspase readout at 8 hrs) (AID 651713); details: TMD8 lymphoma cells, caspase activation luminescence; series mostly up to 46.1 µM;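 also: 0% = DMSO and 100% = 9.2 µM bortezomib caspase signal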
# Summary of the method: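 Luminescent caspase 3/7 assay; TMD8 cells, 8 h treatment at 37C, 5% CO2. Normalisation: DMSO 0%, 9.2 uM bortezomib 100%.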
# [17] = biological target: Tumor necrosis factor (Homo sapiens) (UniProt P01375); experiment: qHTS assay to identify small molecules that stimulate Tumor Necrosis Factor-alpha (TNF-alpha) secretion (AID 651757; active = well fitted curve in the direction sought with a large enough effect in the signal ratio; the % refers to the signal ratio; also: potency is read from the fitted curve at half-maximal effect); details: Human cells, HTRF 665/615 ratio; series mostly up to 92.2 µM
# Tumor necrosis factor (Homo sapiens), sequence (P01375 whole entry, looked up): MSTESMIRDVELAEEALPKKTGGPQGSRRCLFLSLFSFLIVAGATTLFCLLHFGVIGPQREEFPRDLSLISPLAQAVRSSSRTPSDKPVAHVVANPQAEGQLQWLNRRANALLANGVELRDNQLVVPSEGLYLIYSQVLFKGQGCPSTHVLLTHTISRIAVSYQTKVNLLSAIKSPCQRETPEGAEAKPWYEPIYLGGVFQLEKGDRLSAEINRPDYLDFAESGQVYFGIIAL
# Summary of the method: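 Using 3000 THP-1 cells per well, compounds and controls were applied for 17 hrs at 37 C. Detection followed with two labeled anti-TNF-alpha antibodies (cryptate donor, XL665 acceptor) for 3 hr at room temperature, measured by TR-FRET.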
# [18] = qHTS assay for small molecule disruptors of the mitochondrial membrane potential - 1 hr assay (AID 651754; calls by dose curve; also: potency is read from the fitted curve at half-maximal effect; nearly all actives have a fitted effect of over 35% in size); details: series mostly up to 92.2 µM
# Summary of the method: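 In this qHTS format, a 1 hr compound treatment of HepG2 cells precedes Mito-MPS staining, and membrane potential is judged from aggregate (red) against monomer (green) fluorescence intensity.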
# [19] = qHTS assay for small molecule disruptors of the mitochondrial membrane potential - 5 hr assay (AID 651755; calls by dose curve; also: potency is read from the fitted curve at half-maximal effect; nearly all actives have a fitted effect of over 40% in size); details: JC-1-type ratio dye
# Summary of the method: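 Membrane-potential dye readout: red aggregate (540 ex/590 em) versus green monomer (490 ex/535 em) fluorescence after 30 min dye loading, following 5 hr compound exposure at 37C of overnight-plated HepG2 cells.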
smiles,measurement,setting,value
CCCCCCCCC(=O)NCc1ccc(O)c(OC)c1,activation,[1],-0.791% (inactive)
CCC(=O)O[C@H]1CC[C@H]2[C@@H]3CCC4=CC(=O)CC[C@]4(C)[C@H]3CC[C@]12C,Potency,[2],inactive
same,activation,[3],-1.29% (inactive)
same,activation,[1],-1.92% (inactive)
same,activation,[4],-0.665% (inactive)
CCCCCCCCCCCCCCCC[n+]1ccccc1,Potency,[2],10.6 µM (active)
O=C(O)c1nn(Cc2ccc(Cl)cc2Cl)c2ccccc12,outcome,[5],inactive
same,outcome,[6],inactive
same,outcome,[7],inactive
same,outcome,[8],inactive
same,Potency,[9],inactive
same,outcome,[10],inactive
same,outcome,[11],inactive
same,outcome,[12],inactive
same,viability (% of control),[13],107%
same,"viability, percent of control",[14],112%
same,outcome,[15],inactive
same,outcome,[16],inactive
CCOP(=S)(OCC)O/N=C(\C#N)c1ccccc1,activation,[1],0.361% (inactive)
same,activation,[4],9.33% (inactive)
C[C@@H]1C[C@@H]([C@H](O)CC2CC(=O)NC(=O)C2)C(=O)[C@@H](C)C1,activation,[3],3.69% (inactive) and -1.29% (inactive) and 0.673% (inactive)
same,activation,[1],5.34% (inactive)
same,Potency,[17],inactive
Oc1ccc(Cl)cc1Sc1cc(Cl)ccc1O,Potency,[2],29.8 µM (active)
same,Potency,[3],28.2 µM (active)
same,Potency,[18],8.41 µM (active)
same,Potency,[19],7.5 µM (active)
C[C@H]1C(=O)O[C@@H]2CCN3CC=C(COC(=O)[C@](C)(O)[C@]1(C)O)[C@H]23,Potency,[2],inactive
same,activation,[1],0.569% (inactive)
same,activation,[4],-2.28% (inactive)
CC[n+]1c(-c2ccccc2)c2cc(N)ccc2c2ccc(N)cc21,Potency,[2],33.5 µM (active)
same,Potency,[3],8.91 µM (active)
same,Potency,[19],11.9 µM (active)
same,Potency,[17],37.6 µM (active)
same,activation,[4],11.3% (inactive)
